From PubChem BioAssay AID1835 (Johns Hopkins Ion Channel Center, 2009) come the findings set out here.

The whole screen tested about 2,400 compounds, of which about 750 (31%) were called active.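 How the source made its calls: active means median signal gain over dofetilide-blocked control wells reaching their mean plus 3 SD, so readout 1 at least 0; inactive means the rest.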 Some of the results follow.

The target of this experiment is Voltage-gated inwardly rectifying potassium channel KCNH2 (Homo sapiens) (UniProt Q12809). Kind of experiment: modulators restoring hERG flux under dofetilide – cell-based, thallium flux, duplicate retest, dofetilide IC70, confirmation (AID 1835). The conditions noted are these: hERG cell line, FluxOR thallium flux, dofetilide-blocked; at 10 µM; active compounds read high.
Voltage-gated inwardly rectifying potassium channel KCNH2 (Homo sapiens), sequence (Q12809 whole entry, looked up): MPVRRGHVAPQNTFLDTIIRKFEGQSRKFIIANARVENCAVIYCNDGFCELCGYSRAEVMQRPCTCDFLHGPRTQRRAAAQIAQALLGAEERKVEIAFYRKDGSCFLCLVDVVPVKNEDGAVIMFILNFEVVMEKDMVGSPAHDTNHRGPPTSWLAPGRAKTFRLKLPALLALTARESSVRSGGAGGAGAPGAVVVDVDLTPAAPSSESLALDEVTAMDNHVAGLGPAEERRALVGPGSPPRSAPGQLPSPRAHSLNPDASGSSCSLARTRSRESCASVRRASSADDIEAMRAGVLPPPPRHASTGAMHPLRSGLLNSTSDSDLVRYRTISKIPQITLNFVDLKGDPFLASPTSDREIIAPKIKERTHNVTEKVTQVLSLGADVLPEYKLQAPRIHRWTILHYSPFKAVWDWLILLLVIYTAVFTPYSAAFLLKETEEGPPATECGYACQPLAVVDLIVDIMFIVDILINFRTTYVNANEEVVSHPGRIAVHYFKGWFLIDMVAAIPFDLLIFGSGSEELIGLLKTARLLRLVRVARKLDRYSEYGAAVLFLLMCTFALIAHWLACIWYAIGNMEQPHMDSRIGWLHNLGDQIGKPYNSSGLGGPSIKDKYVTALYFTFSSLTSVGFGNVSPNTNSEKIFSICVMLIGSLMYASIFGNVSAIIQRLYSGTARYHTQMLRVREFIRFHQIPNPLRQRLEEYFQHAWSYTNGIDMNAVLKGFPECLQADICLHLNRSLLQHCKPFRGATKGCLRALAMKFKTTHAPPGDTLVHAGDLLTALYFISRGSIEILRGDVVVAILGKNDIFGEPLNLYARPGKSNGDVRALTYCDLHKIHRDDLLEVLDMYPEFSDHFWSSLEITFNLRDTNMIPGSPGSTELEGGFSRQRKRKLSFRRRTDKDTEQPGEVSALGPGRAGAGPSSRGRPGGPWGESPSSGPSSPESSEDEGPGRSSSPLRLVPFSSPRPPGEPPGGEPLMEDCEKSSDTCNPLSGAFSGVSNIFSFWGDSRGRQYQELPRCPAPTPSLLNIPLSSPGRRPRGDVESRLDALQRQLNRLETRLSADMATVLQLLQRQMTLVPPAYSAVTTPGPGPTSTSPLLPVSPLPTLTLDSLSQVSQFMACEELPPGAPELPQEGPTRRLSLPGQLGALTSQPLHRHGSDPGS
Consider `COc1ccc(CS(=O)(=O)CC2(O)CCN(C(=O)c3cccc(C(F)(F)F)c3)CC2)cc1`, for which the activity increase over dofetilide control, less the hit threshold is -27% (inactive). `Cc1cc2c(cc(C(=O)OC(C(=O)NCc3ccco3)C(C)C)n2C)o1` (stereo not drawn): the activity increase over dofetilide control, less the hit threshold is 2% (active). Turning to `Cc1nn(CCC#N)c2nc(-c3ccccc3)cc(C(F)(F)F)c12`, the activity increase over dofetilide control, less the hit threshold was -11% (inactive).

In the case of `Cc1ccc(OCCC(=O)OC(C)C(=O)NC2CC2)cc1` (stereo not drawn), the activity increase over dofetilide control, less the hit threshold is -12% (inactive). For `CCC(Cc1ccccc1)n1c(=S)[nH]c2ccccc2c1=O` (stereo not drawn) the value was 4% (active); for `CCOc1ccc(S(=O)(=O)Nc2nc3ccccc3nc2-n2ccc(=NC(=O)c3cccs3)cc2)cc1`, -6% (inactive); for `Cc1nn(-c2ccccc2)c(Cl)c1/C=C1\SC(=S)NC1=O`, 51% (active). Regarding `O=C(Nc1ccc(N2CCOCC2)cc1)c1ccc(S(=O)(=O)N2CCCCC2)cc1`, the activity increase over dofetilide control, less the hit threshold was -10% (inactive). For the molecule `COC(=O)c1sccc1NC(=S)N1CC(C)CC(C)C1` (stereo not drawn), the activity increase over dofetilide control, less the hit threshold was -15% (inactive).

On to `COc1ccc(C(=O)c2oc3ccccc3c2N)cc1`, for which the activity increase over dofetilide control, less the hit threshold was -12% (inactive). As to `CC1CC(OCC(O)C[N+]2(C)CCOCC2)CC(C)(C)C1` (stereo not drawn), the activity increase over dofetilide control, less the hit threshold is -13% (inactive). Regarding `COc1ccc(-c2cc(=O)oc3cc(OCC(C)=O)ccc23)cc1`, the activity increase over dofetilide control, less the hit threshold is -27% (inactive). As for `CCC1(c2ccccc2)NC(=S)N(c2ccc(C)cc2)N1` (stereo not drawn), the activity increase over dofetilide control, less the hit threshold was 113% (active). As to `CC1CCC(n2c(=S)[nH]c3ccccc3c2=O)CC1` (stereo not drawn), the activity increase over dofetilide control, less the hit threshold was 22% (active). As for `CCc1cccc2c1NC(=O)C2(O)CC(=O)c1cccs1` (stereo not drawn), the activity increase over dofetilide control, less the hit threshold is -11% (inactive).

Regarding `NC(=O)c1cccc(N=Cc2cc(Cl)cc(Cl)c2O)c1`, the activity increase over dofetilide control, less the hit threshold was 6% (active). For `Cc1ccc(C(=O)NNc2cc(N3CCCC3)nc(N3CCCC3)n2)cc1`, the activity increase over dofetilide control, less the hit threshold is -6% (inactive). Then `O=C(CSc1nc(-c2ccccc2)nc2ccc(F)cc12)Nc1cccc(C(=O)O)c1`, with -23% (inactive); and `Cn1ncc2c(NNC(=O)Cc3ccccc3)ncnc21`, with -13% (inactive); and `N/C(=N\OS(=O)(=O)c1cccc([N+](=O)[O-])c1)c1ccncc1`, with 1% (active). In the case of `Cc1ccc(C(=O)c2ccccc2C(=O)O)c(O)c1`, the activity increase over dofetilide control, less the hit threshold was -6% (inactive). As for `NC(=O)CC1NC(=O)c2ccccc21` (stereo not drawn), the activity increase over dofetilide control, less the hit threshold was -10% (inactive). Then `Cc1cc(C(=O)NP(=O)(N2CCOCC2)N2CCOCC2)c(C)n1-c1ccc(Br)cc1`, with -13% (inactive).

For the molecule `CC(C)(C)c1ccccc1NC(=S)NC1CCCC1`, the activity increase over dofetilide control, less the hit threshold is -7% (inactive).

Consider `COc1ccc(N2C(=O)CCC(C(=O)O)C2c2ccc(F)cc2)cc1` (stereo not drawn), for which the activity increase over dofetilide control, less the hit threshold is -5% (inactive). As for `Cc1ccccc1Cc1c(C)nc2c(C(=O)NCc3ccc4c(c3)OCO4)cnn2c1C`, the activity increase over dofetilide control, less the hit threshold is -11% (inactive). Turning to `Cc1cc(C)cc(-n2nnc(C(=O)NCc3ccc4c(c3)OCO4)c2N)c1`, the activity increase over dofetilide control, less the hit threshold is -19% (inactive). For `O=c1oc2ccccc2c2c1nc(C(F)(F)F)n2-c1ccccc1`, the activity increase over dofetilide control, less the hit threshold is -20% (inactive).

For `CC(C)Cn1c(=S)[nH]c2cc(Cl)ccc21`, the activity increase over dofetilide control, less the hit threshold is 5% (active). Take `COc1ccc(C(=O)NC2CC3CCCC(C2)N3Cc2ccccc2)cc1` (stereo not drawn): the activity increase over dofetilide control, less the hit threshold was -11% (inactive). As to `CCCCCn1c(=S)[nH]c2ncccc2c1=O`, the activity increase over dofetilide control, less the hit threshold is 40% (active).

Consider `O=C(CCN1C(=O)/C(=C\C=C\c2ccccc2)SC1=S)Nc1ccc(C(=O)O)cc1`, for which the activity increase over dofetilide control, less the hit threshold was 26% (active). For `Cc1ccc(C(C(=O)NC(C)(C)C)N(Cc2cccnc2)C(=O)C(=O)NC2CCCCC2)o1` (stereo not drawn) the value was 0% (active); for `O=C(NC(=S)NCCc1ccccc1)c1cccc(Cl)c1`, 4% (active). As to `C/C(=N/NC(=O)c1ccncc1)c1ccc2c(c1)OCO2`, the activity increase over dofetilide control, less the hit threshold is -9% (inactive). `Cc1nn(CCC(=O)NNC(=S)Nc2ccc(F)cc2)c(C)c1[N+](=O)[O-]`: the activity increase over dofetilide control, less the hit threshold was -24% (inactive). Take `CC(C)C(=O)Nc1ccc(NC(=O)CCc2ccccc2)cn1`: the activity increase over dofetilide control, less the hit threshold is -14% (inactive). Regarding `COc1ccccc1-n1c(C)nc2cc(C(=O)NCc3ccc4c(c3)OCO4)ccc21`, the activity increase over dofetilide control, less the hit threshold was -27% (inactive). For `C/C(=N\N1CCN(C2c3ccccc3-c3ccccc32)CC1)c1ccncc1` the value was -18% (inactive). On to `O=C(CSc1ccccc1)N1CCN(S(=O)(=O)c2cccs2)CC1`, for which the activity increase over dofetilide control, less the hit threshold was -10% (inactive). For `CCC(=O)c1cc2c(C)cc(=O)oc2c(C)c1O` the value was -13% (inactive); for `CCCCn1nnc(NC(=O)c2ccc(-c3cccc([N+](=O)[O-])c3)o2)n1`, -6% (inactive); for `Cc1sc2ncnc(SCC(=O)c3ccc(O)cc3O)c2c1C`, 2% (active). For `C=CCSC1=C(C#N)C(c2ccccc2)CC(=O)N1` (stereo not drawn) the value was -15% (inactive); for `CSC1=C(C#N)C(CC(C)C)C2=C(CCCC2=O)N1` (stereo not drawn), -12% (inactive). Regarding `Cc1onc(-c2ccccc2Cl)c1C(=O)NC(=S)Nc1ccc(C(C)C)cc1`, the activity increase over dofetilide control, less the hit threshold was -20% (inactive).

For `O=C(O)CCSc1ncnc2sc(-c3ccccc3)cc12`, the activity increase over dofetilide control, less the hit threshold is 9% (active). Turning to `COc1ccc(S(=O)(=O)Nc2ccc(O)c3ccccc23)cc1`, the activity increase over dofetilide control, less the hit threshold is -21% (inactive). Then `S=c1[nH]cnc2scc(-c3ccc(Cl)cc3)c12`, with 22% (active).

Turning to `CCOC(=O)c1c(C)cccc1OCC(N)=O`, the activity increase over dofetilide control, less the hit threshold was -16% (inactive). Turning to `Cc1cc(C)cc(OCc2nnc(SCC(=O)Nc3ccccc3)o2)c1`, the activity increase over dofetilide control, less the hit threshold was -19% (inactive). Regarding `CN(C)/C=C1/C(=O)N(c2ccc([N+](=O)[O-])cc2)N=C1c1ccccc1`, the activity increase over dofetilide control, less the hit threshold is 2% (active). Then `CC(=O)c1sc(-c2ccc(F)cc2)cc1NS(=O)(=O)c1ccc(C)cc1`, with -14% (inactive); and `CC1(C)CC2(CCO1)C(Nc1ccccc1)=NC(=S)N2CC(N)=O` (stereo not drawn), with -15% (inactive).

As for `COc1ccc(N(CC(=O)N2CCN(Cc3ccccc3)CC2)S(C)(=O)=O)cc1OC`, the activity increase over dofetilide control, less the hit threshold was -3% (inactive). On to `O=C(NC(=S)Nc1cc(C(F)(F)F)ccc1Cl)c1ccccc1`, for which the activity increase over dofetilide control, less the hit threshold was 1% (active). Regarding `Cc1cccc(/N=C/c2sc3ccccc3c2O)n1`, the activity increase over dofetilide control, less the hit threshold is -13% (inactive).

Turning to `COc1ccccc1NC(=O)C(=O)NNC(=O)COc1ccc2ccccc2c1`, the activity increase over dofetilide control, less the hit threshold is 94% (active). Then `Cc1c(N2C(=O)/C(=C\c3ccccc3O)SC2=S)c(=O)n(-c2ccccc2)n1C`, with 14% (active); and `COc1ccc(C(=O)CC(=O)C(=O)Nc2ccc(C)c(C)c2)cc1`, with -3% (inactive). On to `CSc1nc(-c2ccco2)cc(C(F)(F)F)c1C#N`, for which the activity increase over dofetilide control, less the hit threshold is -17% (inactive).

Regarding `CNC(=O)NC(=O)C(C)N1CCN(C/C=C/c2ccccc2)CC1` (stereo not drawn), the activity increase over dofetilide control, less the hit threshold was -16% (inactive). Then `Cc1noc(C)c1COc1cccc(C(=O)NCc2cccc(Cl)c2)c1`, with -18% (inactive); and `COc1ccc2nc(-n3c(O)c(C4=c5ccccc5=NC4=O)[nH]c3=S)sc2c1`, with -14% (inactive). For `CCOc1ccc(-n2c(C)c(C(C)=O)c3cc(O)ccc32)cc1`, the activity increase over dofetilide control, less the hit threshold is -14% (inactive). Then `Cc1nc(-c2cc(C#N)c(Sc3ccc(Cl)cc3Cl)nc2C)cs1`, with -4% (inactive).

Turning to `COc1ccc(-n2nc(C)cc2Nc2ccccc2C(=O)O)cc1`, the activity increase over dofetilide control, less the hit threshold was 31% (active). For `Cn1c(O)c(N=NC(=S)Nc2ccccc2F)c2cc(S(=O)(=O)N3CCOCC3)ccc21` the value was -22% (inactive). On to `Cc1ccc(Cl)cc1NC(=O)COC(=O)c1ccccc1O`, for which the activity increase over dofetilide control, less the hit threshold is -10% (inactive). `Cc1cccc(NC(=S)N/N=C2\CC(C)(C)Oc3ccc(O)cc32)c1`: the activity increase over dofetilide control, less the hit threshold was -5% (inactive).

In the case of `CCCN(CC1CC1)C(=S)Nc1ccccc1F`, the activity increase over dofetilide control, less the hit threshold was -7% (inactive). Regarding `CC(C)(C)c1cc(C(=O)NNC(=O)c2ccc(Cl)cc2)no1`, the activity increase over dofetilide control, less the hit threshold is 29% (active). Consider `COc1cc(OC)cc(C(=O)NC(=S)N2CCCCCC2)c1`, for which the activity increase over dofetilide control, less the hit threshold was -12% (inactive). Then `CCN1C(=O)[C@H]2[C@@H](c3ccc(-c4ccc(OC)cc4)cc3)N[C@@](C)(C(=O)OC)[C@H]2C1=O`, with -4% (inactive). Consider `CC(=O)Nc1ccc(S(=O)(=O)NC2(C(F)(F)F)C(=O)Nc3c2c(=O)[nH]c(=O)n3C)cc1` (stereo not drawn), for which the activity increase over dofetilide control, less the hit threshold was -10% (inactive). On to `Cc1cccc(/C=N/Nc2ccc3ccccc3n2)c1`, for which the activity increase over dofetilide control, less the hit threshold is -3% (inactive). For `c1cnc2c(Oc3ncnc4sccc34)cccc2c1`, the activity increase over dofetilide control, less the hit threshold is -11% (inactive). `CCOC(=O)c1c(C)[nH]c(=S)c(C#N)c1-c1ccc(Cl)cc1`: the activity increase over dofetilide control, less the hit threshold is -5% (inactive). For the molecule `S=c1[nH]nc(Cc2ccc(Br)cc2)n1/N=C/c1ccc(Cl)cc1`, the activity increase over dofetilide control, less the hit threshold was -5% (inactive).

For `O=C(NC(=S)Nc1nc2c(s1)CSc1ccccc1-2)c1ccccc1`, the activity increase over dofetilide control, less the hit threshold is 21% (active). Turning to `COc1ccc(/C=C2\SC(c3ccc(C)cc3)=NC2=O)cc1OC`, the activity increase over dofetilide control, less the hit threshold is 112% (active).

Regarding `CN1CCN(S(=O)(=O)c2cccc(S(=O)(=O)c3ccc(Cl)cc3)c2)CC1`, the activity increase over dofetilide control, less the hit threshold was -10% (inactive). For `C/C(Cl)=C\Cn1c(O)c(N=NC(N)=S)c2cc(Br)ccc21`, the activity increase over dofetilide control, less the hit threshold was 49% (active).

`C/C(=N\NC(=S)Nc1cccc(C)c1)c1ccco1`: the activity increase over dofetilide control, less the hit threshold was -26% (inactive). With `CCOC(=O)NC(=S)Nc1ccc(C(C)(C)C)cc1`, the activity increase over dofetilide control, less the hit threshold was 3% (active). Regarding `C=CCN(CC=C)C(=S)NC(=O)c1ccc([N+](=O)[O-])cc1`, the activity increase over dofetilide control, less the hit threshold was 56% (active).

In the case of `COc1ccc(N2CC(C(=O)OCC(=O)Nc3ccccc3C)CC2=O)cc1` (stereo not drawn), the activity increase over dofetilide control, less the hit threshold is -5% (inactive).

As for `O=[N+]([O-])c1cc(S(=O)(=O)/N=C(/c2ccccc2)N2CCOCC2)ccc1Cl`, the activity increase over dofetilide control, less the hit threshold is -16% (inactive).

Take `O=S(=O)(c1ccc(F)cc1)N1CCN(c2ccc(F)cc2)CC1`: the activity increase over dofetilide control, less the hit threshold was -15% (inactive). For `CC(=O)N1C(=O)/C(=C2\SC(=S)N(NC(=O)c3ccc(O)cc3)C2=O)c2ccccc21`, the activity increase over dofetilide control, less the hit threshold was -3% (inactive). For the molecule `CCCCn1c(-c2csc(C(C)C)c2)n[nH]c1=S`, the activity increase over dofetilide control, less the hit threshold is 8% (active). Consider `CC(C)N(Cc1ccccc1)C(=S)NC(=O)C1(C)CC1(Cl)Cl` (stereo not drawn), for which the activity increase over dofetilide control, less the hit threshold was 35% (active). Turning to `CCN(C(=O)c1cc2c(=O)[nH]c3ccc(C)cc3c2s1)c1ccccc1F`, the activity increase over dofetilide control, less the hit threshold was -15% (inactive). Turning to `COc1ccc(-c2cc(C(=O)N3CCCC3)no2)cc1`, the activity increase over dofetilide control, less the hit threshold is -4% (inactive). Then `CC1=CCC[C@@H]2[C@@](C)(CC/C(C)=C/C(=O)O)[C@H](C)CC[C@@]12C`, with 84% (active); and `Cc1ccc(C(=O)CC(=O)c2ccccc2C)c(O)c1`, with -3% (inactive); and `COC(=O)c1ccc(Cn2cnc3c(cnn3-c3ccc(Cl)cc3)c2=O)o1`, with -2% (inactive). Regarding `COc1ccc(C(=O)NC(=S)N(C)C2CCCCC2)cc1`, the activity increase over dofetilide control, less the hit threshold is -2% (inactive). For `CCOC(=O)C1=NN(C(=O)c2ccccc2)C(O)(c2ccc(C)cc2)C1` (stereo not drawn), the activity increase over dofetilide control, less the hit threshold is 1% (active). For the molecule `COC(=O)c1c(NS(=O)(=O)c2ccc3ccccc3c2)sc2c1CCCC2`, the activity increase over dofetilide control, less the hit threshold is 29% (active). Then `CCOC(=O)c1c(NC(=S)NC)sc2c1CC(C)(C)SC2`, with 79% (active); and `CC1CC(C)CN(CCCNC(=O)Cc2c(C(=O)O)[nH]c3ccccc23)C1` (stereo not drawn), with -14% (inactive); and `COc1ccc(C2/C(=C(/O)c3ccc(Br)cc3)C(=O)C(=O)N2C)cc1` (stereo not drawn), with -7% (inactive).
